Reference: PubChem BioAssay AID1159580 (chemical genetic matrix, 2015)
“And” between values parts separate entries of the source, which are not always exact repeats. Equal values may be shown once. In all, about 5,500 compounds went through this assay and about 2,000 (36%) were called active. Not shown: some 18% with an inconclusive outcome. Rule as the data show it: active = normalized growth mostly below about 0.91 (no sharp cut-off); inconclusive = no clear call, values can overlap the other calls; inactive = mostly above about 0.92. The list shows a part of the results.

Assay: chemical genetic growth profiling, strain panel (AID 1159580);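 also: tested at 20 µM; growth read once vehicle control cultures reached saturation at 30 °C; 1 = growth at the plate median or of vehicle wells; lower values mean less growth of the strain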
Conditions: S. cerevisiae deletion strains, growth OD

Measured: normalized growth

NC(Cc1ccc(Cl)cc1)C(=O)O (stereo not drawn)
inactive: locus YAL013W, strain DEP1, hits give low values 1 | locus YAL021C, strain ccr4, hits give low values 0.989 | locus YAL026C, strain drs2, hits give low values 1.01 | locus YAL030W, strain snc1, hits give low values 0.993 | locus YAL040C, strain CLN3, hits give low values 1 | locus YBL061C, strain skt5, hits give low values 0.999 | locus YBR009C, strain hhf1, hits give low values 0.993 | locus YBR021W, strain FUR4, hits give low values 1.01 | locus YBR023C, strain chs3, hits give low values 0.991 | locus YBR171W, strain sec66, hits give low values 1.01 | locus YBR229C, strain ROT2, hits give low values 0.96 | locus YBR231C, strain swc5, hits give low values 0.997 | locus YBR279W, strain paf1, hits give low values 0.988 | locus YCL011C, strain gbp2, hits give low values 1 | locus YCL016C, strain dcc1, hits give low values 0.989 | locus YCL029C, strain bik1, hits give low values 0.994 | locus YCL061C, strain MRC1, hits give low values 1.01 | locus YCL069W, strain vba3, hits give low values 1 | locus YCR088W, strain abp1, hits give low values 0.999 | locus YDL005C, strain med2, hits give low values 0.989 | locus YDL035C, strain GPR1, hits give low values 0.999 | locus YDL040C, strain nat1, hits give low values 0.996 | locus YDL074C, strain BRE1, hits give low values 0.997 | locus YDL101C, strain DUN1, hits give low values 0.983 | locus YDL134C, strain PPH21, hits give low values 0.952 | locus YDL185W, strain tfp1, hits give low values 0.986 | locus YDL192W, strain arf1, hits give low values 1 | locus YDR001C, strain nth1, hits give low values 1.01 | locus YDR069C, strain doa4, hits give low values 0.988 | locus YDR101C, strain arx1, hits give low values 1.01 | locus YDR137W, strain rgp1, hits give low values 0.998 | locus YDR150W, strain NUM1, hits give low values 0.974 | locus YDR159W, strain sac3, hits give low values 0.976 | locus YDR162C, strain NBP2, hits give low values 1.01 | locus YDR195W, strain ref2 0.971 | locus YDR297W, strain sur2, hits give low values 0.992 | locus YDR318W, strain mcm21, hits give low values 0.987 | locus YDR334W, strain swr1, hits give low values 1.02 | locus YDR335W, strain msn5, hits give low values 1 | locus YDR388W, hits give low values 0.996 | locus YDR392W, strain spt3, hits give low values 0.936 | locus YDR502C, strain sam2, hits give low values 1 | locus YEL003W, strain gim4, hits give low values 1 | locus YEL037C, strain rad23, hits give low values 1.02 | locus YEL061C, strain CIN8 (second series), hits give low values 1.01 | locus YEL061C, strain CIN8, hits give low values 0.99 | locus YER015W, strain faa2, hits give low values 1 | locus YER016W, strain bim1, hits give low values 0.992 | locus YER110C, hits give low values 0.982 | locus YER111C, strain swi4, hits give low values 1.01 | locus YER155C, strain BEM2 (second series), hits give low values 0.975 | locus YER155C, strain BEM2, hits give low values 1.01 | locus YER167W, strain BCK2, hits give low values 0.999 | locus YFR010W, strain ubp6, hits give low values 1.03 | locus YGL078C, strain dbp3, hits give low values 0.988 | locus YGL086W, strain mad1, hits give low values 1.01 | locus YGL167C, strain pmr1, hits give low values 0.997 | locus YGL173C, strain kem1, hits give low values 1 | locus YGL227W, strain vid30, hits give low values 0.999 | locus YGL240W, strain doc1, hits give low values 0.972 | locus YGL248W, strain PDE1, hits give low values 0.987 | locus YGL253W, strain hxk2, hits give low values 1.01 | locus YGR078C, strain PAC10, hits give low values 0.991 and 1 | locus YGR135W, strain pre9, hits give low values 1 | locus YGR229C, strain SMI1, hits give low values 0.993 | locus YGR252W, strain gcn5, hits give low values 0.989 | locus YHR013C, strain ard1, hits give low values 0.994 | locus YHR027C, strain rpn1, hits give low values 0.992 | locus YHR030C, strain SLT2, hits give low values 0.986 and 0.959 | locus YHR079C, strain IRE1 (second series), hits give low values 0.991 | locus YHR079C, strain IRE1, hits give low values 0.986 | locus YHR094C, strain hxt1, hits give low values 0.994 | locus YHR129C, strain ARP1, hits give low values 0.985 | locus YHR142W, strain chs7, hits give low values 1.03 | locus YHR200W, strain rpn10, hits give low values 1 | locus YIL066C, strain RNR3, hits give low values 0.982 | locus YIL073C, strain SPO22, hits give low values 1.02 | locus YIL125W, strain kgd1, hits give low values 0.998 | locus YIR030C, strain dcg1, hits give low values 1 | locus YJL092W, strain hpr5, hits give low values 1.01 | locus YJL095W, strain BCK1 (second series), hits give low values 0.99 | locus YJL095W, strain BCK1, hits give low values 1.02 and 0.993 | locus YJL115W, strain asf1, hits give low values 0.994 | locus YJL129C, strain trk1, hits give low values 1.02 | locus YJL134W, strain LCB3, hits give low values 0.99 | locus YJL154C, strain vps35, hits give low values 1.01 | locus YJL164C, strain tpk1, hits give low values 0.992 | locus YJL166W, strain qcr8, hits give low values 0.991 | locus YJL168C, strain set2, hits give low values 0.994 | locus YJL187C, strain SWE1 (second series), hits give low values 0.975 | locus YJL187C, strain SWE1, hits give low values 0.993 | locus YJR043C, strain POL32, hits give low values 1.01 | locus YJR066W, strain TOR1, hits give low values 0.902
